This note sets out measurements from PubChem BioAssay (EPA / NIEHS).

Active and inactive are the calls of the source. The calls were made as follows: active = hit-call score of the fitted dose curve at least 0.9, where 1 is the maximum; inactive = score below 0.9.

Estrogen receptor (Homo sapiens), sequence (P03372 whole entry, looked up): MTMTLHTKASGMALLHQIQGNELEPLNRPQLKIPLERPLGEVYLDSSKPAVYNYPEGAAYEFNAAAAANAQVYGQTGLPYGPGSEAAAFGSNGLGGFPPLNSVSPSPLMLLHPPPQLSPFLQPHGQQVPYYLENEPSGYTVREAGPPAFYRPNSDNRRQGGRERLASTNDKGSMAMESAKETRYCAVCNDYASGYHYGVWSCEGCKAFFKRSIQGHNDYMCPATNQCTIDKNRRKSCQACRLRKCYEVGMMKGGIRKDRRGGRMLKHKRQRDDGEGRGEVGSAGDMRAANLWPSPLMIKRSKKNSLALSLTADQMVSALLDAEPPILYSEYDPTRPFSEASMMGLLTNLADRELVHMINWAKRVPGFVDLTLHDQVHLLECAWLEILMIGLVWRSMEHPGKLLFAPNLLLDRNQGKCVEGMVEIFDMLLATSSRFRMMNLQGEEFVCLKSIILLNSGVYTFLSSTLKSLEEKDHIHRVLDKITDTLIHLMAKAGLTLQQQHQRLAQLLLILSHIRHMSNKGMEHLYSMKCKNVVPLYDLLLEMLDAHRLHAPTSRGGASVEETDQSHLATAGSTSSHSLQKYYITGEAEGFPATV

In this experiment the target is Estrogen receptor (Homo sapiens) (UniProt P03372). In words: CCTE_Deisenroth_AIME_384WELL_LUC_Shift: CCTE's 384-well Estrogen Receptor Transactivation Assay with AIME metabolic competence data shift (ERTA luciferase; difference in metabolism positive and negative), Deisenroth Lab (AID 2284041).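 Also: shift is response with S9 minus without S9 so positive means metabolism raised ER signal.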 On the procedure:
CCTE_Deisenroth_AIME_384WELL (AIME metabolism assay) is a cell-based, single-readout assay that uses VM7Luc4E2, a human mammary gland/breast cell line, with measurements taken at 24 hour after chemical dosing in a 384-well plate.CCTE_Deisenroth_AIME_384WELL_LUC_Shift is one of two analysis components calculated from the CCTE_Deisenroth_AIME_384WELL assay. […] AIME is optimized to impart phase I hepatic metabolism using phenobarbital/beta-naphthoflavone induced hepatic S9 from male Sprague Dawley rats. Parent chemicals are incubated for 2 hours in the AIME assay prior to transfer to the VM7Luc ERTA assay plate. […] The metabolic curve shift response is defined as the pairwise difference between the positive (AEID 2488) and negative (AEID 2490) normalized response values at each concentration for a given chemical across replicate experiments. The pairwise differences form the basis for a concentration-response curve. Standard curve fit analysis identfiied chemicals where the calculated shift was greater than the shift-derived baseline cutoff. A positive hit designation in this endpoint indicates a significant shift trend in the positive direction for bioactivation.
The AIME procedure consists of a preparative "pre-stamping" step using a barium chloride/poly-L-lysine (PLL) solution followed by "stamping" the lid in alginate-hepatic S9 (metabolism positive) or alginate-water (metabolism negative) to form microspheres. Once stamping is completed, the AIME lids are placed in duplicate microplates (metabolism positive or negative) containing chemical solutions and incubated for two hours to facilitate metabolic reactions. The conditioned medium, containing parent chemical or metabolites, is then transferred to the cell-based VM7Luc Estrogen Receptor Transactivation Assay (ERTA) for 24 hours. A typical experimental design tests a 10-point concentration series (0.002 - 200 uM) for 8 compounds (96-well format)1 or 32 compounds (384-well format)2 in single technical replicate. AIME assay controls include trans-stilbene (bioactivated control) and ethylparaben (bioinactivated control). ERTA assay plate controls include 17-beta estradiol (positive control) and DMSO (solvent control). Experiments typically comprise a minimum of four experimental replicates (n=4).
For the molecule `CCOc1ccc(N)cc1`, the result was inactive.
Then `N#Cc1cccnc1`, with “inactive”; and `Cc1cc(Cl)ccc1OC(C)C(=O)O` (stereo not given), with “inactive”.
On to `CC(=Cc1ccccc1)[N+](=O)[O-]`, for which the outcome was inactive.
In the case of `N#CCC#N`, the result was inactive.
For `CCN(CCO)CCO`, the result was inactive.
Then `CNC(=O)O/N=C/C(C)(C)S(C)(=O)=O`, with “inactive”; and `CCC[CH2][Sn]([Cl])([Cl])[CH2]CCC`, with “inactive”; and `O=C(O)COc1ccc(Cl)cc1`, with “inactive”.
The entry for `O=S1(=O)OC(c2cc(Br)c(O)c(Br)c2)(c2cc(Br)c(O)c(Br)c2)c2ccccc21` is “inactive”.
